tim10-1 inh = inhibits growth of tim10-1 mutant yeast; S. cerevisiae tim10-1 ts strain growth, BacTiter-Glo, 24 h; inhibition, % at 20 µM; hit rate 2.2% among 330,000; AID 463190;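 active = inhibition of at least 40%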;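 note: mutant grown at 25 °C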
PfHsp90 set2 = inhibits growth of yeast expressing Plasmodium falciparum Hsp90. AID 504621. S. cerevisiae expressing PfHsp90, BacTiter-Glo ATP, 48 h; yeast lacking PDR1 and PDR3 efflux regulators. inhibition, % at 9.4 µM. hit rate 0.32% among 310,000;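 active = every replicate shows inhibition above about 80%, whatever the replicate mean, limit read from the data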
tim23-1 inh = growth inhibitors of tim23-1 mutant yeast. hit rate 1.3% among 330,000. inhibition, % at 20 µM. AID 463212. S. cerevisiae tim23-1 growth, BacTiter-Glo luminescence, 24 h;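 active = growth inhibition of the mutant yeast at or above 50%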;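 note: temperature-sensitive mutant grown at 25 °C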
TIM10 inh = TIM10 yeast growth inhibition; S. cerevisiae TIM10 strain growth, BacTiter-Glo luminescence, 24 h; inhibition, % at 10 µM; hit rate 1.4% among 330,000; AID 463195;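 active = inhibition of 40% or more at the single tested concentration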;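 note: wild-type TIM10 isogenic control strain grown at permissive 25 °C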
V-ATPase pH = alters yeast V-ATPase proton transport; response, % at 10 µM; S. cerevisiae, pHLuorin cytosolic pH fluorescence; AID 504577; hit rate 0.37% among 350,000; in the data active = response mostly above about 7.3%, no sharp cut-off; inactive = mostly below about 5.4%; note: actives read high
tim10-1 confirm = tim10-1 yeast growth inhibition, confirmed. shares compounds with tim10-1 inh. S. cerevisiae tim10-1 ts strain growth, BacTiter-Glo, 24 h. inhibition, % at 20 µM. hit rate 56% among 7,400;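 active = inhibition of yeast growth at or above a set limit in either of two repeat tests at 20 µM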;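 note: tim10-1 mutant grown at permissive 25 °C to find synthetic lethal compounds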
TIM10 conf = confirmation of TIM10 yeast growth inhibitors | shares compounds with TIM10 inh | S. cerevisiae tim10 strain growth, BacTiter-Glo luminescence, 24 h | inhibition, % at 10 µM | hit rate 63% among 4,600 | AID 463215;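 active = inhibition of yeast growth at or above a set limit in either of two replicates at 10 µM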; note: this counterscreen used the strain with wild-type TIM10
tim23-1 confirm = tim23-1 yeast growth inhibition, confirmed; shares compounds with tim23-1 inh; hit rate 83% among 4,400; inhibition, % at 20 µM; AID 463218; S. cerevisiae tim23-1 growth, BacTiter-Glo luminescence, 24 h;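 active = inhibition above about 39% in either of two replicate wells at 20 µM, limit read from the data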;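 note: temperature-sensitive tim23-1 mutant grown at 25 °C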
Large screens that a line does not name were inactive (follow-up assays come after a bar, where shown). A selection: hits, their analogues and other compounds. The true share with any hit is near 3.7%.

Cc1cc2nc3ccc(N(C)C)cc3nc2cc1N	tim10-1 inh 45.8, tim23-1 inh 50.3, TIM10 inh 70.4 | tim10-1 confirm 57.7 | TIM10 conf 72.8 | tim23-1 confirm 40.7
O=C(Nc1cccc([N+](=O)[O-])c1)NC1CCCCCCC1	tim10-1 inh 43, TIM10 inh 44 | tim10-1 confirm 36 | TIM10 conf 42
Cc1ccc(-c2csc(Nc3ccccn3)n2)cc1	none
CCOC(=O)CCC(=O)NCc1ccc2[nH]c(C)cc2c1	none
CCN(CC)c1ccc(/C=C2\C(=N)N3N=C(CC(=O)N4CCOCC4)SC3=NC2=O)cc1	none
CC1(C)CC(/C=C/c2ccccc2)=Nc2ccccc2N1	tim10-1 inh 49.5, TIM10 inh 66.8 | tim10-1 confirm 54.2 | TIM10 conf 57.9
COc1ccccc1N1CCN(C2CCCN(S(=O)(=O)c3ccccc3)C2)CC1 (configuration not stated)	none
N/C(=N\OC(=O)C12CC3CC(CC(C3)C1)C2)c1ccccn1	tim10-1 inh 61.9, tim23-1 inh 51.4, TIM10 inh 41.3 | tim10-1 confirm 44.3 | TIM10 conf inactive | tim23-1 confirm 48.9
COc1ccc(NC(=O)c2ccc([N+](=O)[O-])o2)cc1	tim10-1 inh 64.2, tim23-1 inh 59.3, TIM10 inh 40.8 | tim10-1 confirm 45.2 | TIM10 conf 42.6 | tim23-1 confirm 57.7
N/C(=N\OC(=O)C12CC3CC(CC(C3)C1)C2)c1ccccc1	tim10-1 inh 64.5, tim23-1 inh 70.4, TIM10 inh 78.7 | tim10-1 confirm 53.7 | TIM10 conf 77.9 | tim23-1 confirm 70.9
COc1cc(/C=N/NC(=O)C(=O)/C=C2\NC3(CCCC3)Cc3ccccc32)ccc1O	tim10-1 inh 52, TIM10 inh 47 | tim10-1 confirm inactive | TIM10 conf inactive
O=C(Nc1ccc2oc(-c3ccncc3)nc2c1)c1ccc([N+](=O)[O-])o1	tim10-1 inh 45.4, tim23-1 inh 69.0, TIM10 inh 52.8 | tim10-1 confirm 68.3 | TIM10 conf 74.9 | tim23-1 confirm 78.9
O=C(CN1CCC(n2nnc3ccccc32)CC1)Nc1ccc2c(c1)CCC2	none (no result: PfHsp90 set2)
CC(NC(=O)Cc1cccs1)C(c1cccs1)N1CCN(c2ccccc2)CC1 (configuration not stated)	none
CCOC(=O)C1=C(C)NC(=S)N(C(C)=O)C1c1ccc(OC)c(OC)c1 (configuration not stated)	none
O=c1c(Cl)c(O)c2cccc3c4ccccc4n1c23	none
CCCN(CCC)CCCNC(=O)c1cc2cc3ccc(Cl)cc3nc2o1	tim10-1 inh 57.7, TIM10 inh 60.1 | tim10-1 confirm 39.1 | TIM10 conf 41.1
CC(=O)c1cccc(NC(=O)c2ccc([N+](=O)[O-])o2)c1	tim10-1 inh 65.4, tim23-1 inh 76.8, TIM10 inh 46.6 | tim10-1 confirm 51.8 | TIM10 conf 45.9 | tim23-1 confirm 72.3
COc1ccccc1N(C(=O)c1csnn1)C(C(=O)NC1CCCC1)c1ccccc1 (configuration not stated)	none
C=CCNc1nc(-c2ccccn2)nnc1-c1ccccc1	tim10-1 inh 49, TIM10 inh 46 | tim10-1 confirm 41 | TIM10 conf inactive
CC(Cl)C(=O)Nc1c2c(nn1-c1ccccc1)CSC2 (configuration not stated)	none
CCCn1c(NC(=O)c2cccc(S(=O)(=O)N3CCCC3)c2)nc2ccccc21	tim10-1 inh 40.9, tim23-1 inh 50.3 | tim10-1 confirm inactive | tim23-1 confirm 57.9
CCn1c(=O)c(C(=O)NCc2ccccn2)c(O)c2ccccc21	tim10-1 inh 44.7, tim23-1 inh 59.6 | tim10-1 confirm inactive | tim23-1 confirm 57.8
Cc1cccc(CSC2=NCCN2S(=O)(=O)c2ccc(F)cc2)c1	none
O=C(CSc1nnc2ccccn12)NNC(=O)c1cccc(Cl)c1	none
COCCN(C(=O)COC(=O)c1ccc2ccccc2c1)c1c(N)n(Cc2ccccc2)c(=O)[nH]c1=O	none (no result: tim10-1 inh, PfHsp90 set2, tim23-1 inh, TIM10 inh)
COc1cnc(-c2ccccn2)nc1Oc1ccccc1	none
Cc1cccc(OCC(=O)Nc2ccc(S(=O)(=O)N3CCCC3)cc2)c1	tim10-1 inh 43.5, TIM10 inh 44.8 | tim10-1 confirm 36.7 | TIM10 conf 46.9
